Data taken from PubChem BioAssay.

Assay: P. aeruginosa biofilm formation inhibitors, primary screen, PAO1 strain, BacTiter-Glo luminescence, LB-PBS (AID 1144)
Conditions: 12 h, higher = more signal; call rule not given here

z-score, inactive:
O=C1c2ccccc2[C@](Cc2ccccc2I)(C(=O)NCCN2CCOCC2)[C@H](c2ccc(CO)cc2)N1Cc1ccccc1Cl 0.825, O=C(N1CCCCC1)[C@]1(Cc2ccccc2)N=C(c2ccc(OCCCO)cc2)O[C@@H]1c1ccccc1 -0.759, CC(=O)NCCCC[C@@H]1NC(=O)[C@H]2C[C@@H](C(=O)NCCCCCCNC(=O)CS)[C@@H](c3ccc(O)cc3)N2C1=O -0.619, O=C(CS)NCCCCCCNC(=O)[C@@H]1C[C@@H]2C(=O)NCC(=O)N2[C@@H]1c1cccc(OCCO)c1 -0.865, CC[C@@H]1C=C(C(=O)O)[C@H](c2ccc(Br)cc2)N1S(=O)(=O)c1ccc(C)cc1 0.598, CCOC(=O)C[C@H]1[C@H](OC(=O)c2ccccc2-c2ccccc2)[C@@H](NC(=O)CC(C)C)c2cc(OCCCO)ccc2N1C(=O)Cc1ccc(OC)cc1 0.393, CCCC[C@@H]1C[C@H]1[C@@H](NC(=O)c1cccs1)c1ccc(-c2ccccc2)cc1 -0.218, COc1ccc(-c2cc3c(c(-c4ccc(Oc5ccccc5)cc4)n2)[Si](C(C)C)(C(C)C)OC3)cn1 -0.0233, CC(C)C(=C=CC[C@@H](O)c1ccc(OCCO)cc1)C[C@@H](O)COCc1ccccc1 -0.933
